# In ChEMBL document CHEMBL1961873, “Compounds: GSK PKIS; Assays: Nanosyn kinase panel” (2012):
# Experiments:
# [1] = target: T1, Aurora kinase A (Homo sapiens) (UniProt O14965); settings: at 1 µM;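 note: values are mean percent inhibition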
# T1 sequence (whole entry): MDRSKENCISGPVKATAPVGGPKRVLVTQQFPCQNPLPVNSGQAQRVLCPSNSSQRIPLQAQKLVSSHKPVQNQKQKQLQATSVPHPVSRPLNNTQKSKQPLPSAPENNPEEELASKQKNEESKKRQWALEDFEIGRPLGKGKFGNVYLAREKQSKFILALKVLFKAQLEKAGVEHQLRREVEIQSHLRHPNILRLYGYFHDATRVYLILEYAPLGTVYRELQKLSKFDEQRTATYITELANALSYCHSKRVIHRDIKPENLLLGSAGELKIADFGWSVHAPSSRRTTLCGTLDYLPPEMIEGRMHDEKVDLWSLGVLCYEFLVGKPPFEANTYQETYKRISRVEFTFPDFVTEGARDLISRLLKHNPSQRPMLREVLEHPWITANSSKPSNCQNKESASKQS
# [2] = target: Aurora kinase B (Homo sapiens) (UniProt Q96GD4); settings: at 0.1 µM
# [3] = target: Aurora kinase B (Homo sapiens) (UniProt Q96GD4); settings: at 1 µM
# [4] = target: T2, Aurora kinase C (Homo sapiens) (UniProt Q9UQB9); settings: at 0.1 µM
# T2 sequence (whole entry): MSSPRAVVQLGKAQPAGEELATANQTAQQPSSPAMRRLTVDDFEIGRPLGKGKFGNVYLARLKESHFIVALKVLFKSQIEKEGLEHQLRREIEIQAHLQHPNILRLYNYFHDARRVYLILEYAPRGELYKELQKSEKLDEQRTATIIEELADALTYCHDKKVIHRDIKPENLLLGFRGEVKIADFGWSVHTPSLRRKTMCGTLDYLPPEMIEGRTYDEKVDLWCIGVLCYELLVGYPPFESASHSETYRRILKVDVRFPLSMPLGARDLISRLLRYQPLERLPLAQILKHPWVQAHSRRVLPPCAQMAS
# [5] = target: T2, Aurora kinase C (Homo sapiens); settings: at 1 µM
# [6] = target: Serine/threonine-protein kinase 10 (Homo sapiens) (UniProt O94804); settings: at 0.1 µM
# [7] = target: Serine/threonine-protein kinase 10 (Homo sapiens) (UniProt O94804); settings: at 1 µM
# [8] = target: T3, Mitogen-activated protein kinase kinase kinase kinase 2 (Homo sapiens) (UniProt Q12851); settings: at 0.1 µM
# T3 sequence (whole entry): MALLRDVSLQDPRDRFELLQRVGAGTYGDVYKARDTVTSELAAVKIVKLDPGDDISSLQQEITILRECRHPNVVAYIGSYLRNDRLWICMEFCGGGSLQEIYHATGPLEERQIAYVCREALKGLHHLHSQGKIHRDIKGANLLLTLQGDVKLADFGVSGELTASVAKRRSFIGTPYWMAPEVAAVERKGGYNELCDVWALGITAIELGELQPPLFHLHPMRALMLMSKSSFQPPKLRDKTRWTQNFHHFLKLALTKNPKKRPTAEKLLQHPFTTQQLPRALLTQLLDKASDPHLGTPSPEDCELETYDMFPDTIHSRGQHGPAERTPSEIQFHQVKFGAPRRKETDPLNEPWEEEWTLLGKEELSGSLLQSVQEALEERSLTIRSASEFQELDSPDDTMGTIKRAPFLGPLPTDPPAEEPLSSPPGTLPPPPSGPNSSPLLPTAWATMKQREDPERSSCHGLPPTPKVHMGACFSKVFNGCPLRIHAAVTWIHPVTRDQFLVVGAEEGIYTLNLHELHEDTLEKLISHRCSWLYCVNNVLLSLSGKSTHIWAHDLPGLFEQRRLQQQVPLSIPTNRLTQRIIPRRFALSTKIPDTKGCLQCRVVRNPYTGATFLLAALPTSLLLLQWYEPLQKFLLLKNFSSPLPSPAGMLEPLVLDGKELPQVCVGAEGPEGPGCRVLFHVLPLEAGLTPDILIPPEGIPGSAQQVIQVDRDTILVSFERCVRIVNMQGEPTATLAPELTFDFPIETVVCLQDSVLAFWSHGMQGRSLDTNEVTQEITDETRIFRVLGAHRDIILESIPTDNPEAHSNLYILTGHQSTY
# [9] = target: T3, Mitogen-activated protein kinase kinase kinase kinase 2 (Homo sapiens); settings: at 1 µM
# [10] = target: Mitogen-activated protein kinase kinase kinase kinase 4 (Homo sapiens) (UniProt O95819); settings: at 0.1 µM
# [11] = target: Mitogen-activated protein kinase kinase kinase kinase 4 (Homo sapiens) (UniProt O95819); settings: at 1 µM
# [12] = target: Dual specificity mitogen-activated protein kinase kinase 1 (Homo sapiens) (UniProt Q02750); settings: at 0.1 µM
# [13] = target: Dual specificity mitogen-activated protein kinase kinase 1 (Homo sapiens) (UniProt Q02750); settings: at 1 µM
# [14] = target: Misshapen-like kinase 1 (Homo sapiens) (UniProt Q8N4C8); settings: at 0.1 µM
# [15] = target: Misshapen-like kinase 1 (Homo sapiens) (UniProt Q8N4C8); settings: at 1 µM
# [16] = target: T4, Serine/threonine-protein kinase 4 (Homo sapiens) (UniProt Q13043); settings: at 0.1 µM
# T4 sequence (whole entry): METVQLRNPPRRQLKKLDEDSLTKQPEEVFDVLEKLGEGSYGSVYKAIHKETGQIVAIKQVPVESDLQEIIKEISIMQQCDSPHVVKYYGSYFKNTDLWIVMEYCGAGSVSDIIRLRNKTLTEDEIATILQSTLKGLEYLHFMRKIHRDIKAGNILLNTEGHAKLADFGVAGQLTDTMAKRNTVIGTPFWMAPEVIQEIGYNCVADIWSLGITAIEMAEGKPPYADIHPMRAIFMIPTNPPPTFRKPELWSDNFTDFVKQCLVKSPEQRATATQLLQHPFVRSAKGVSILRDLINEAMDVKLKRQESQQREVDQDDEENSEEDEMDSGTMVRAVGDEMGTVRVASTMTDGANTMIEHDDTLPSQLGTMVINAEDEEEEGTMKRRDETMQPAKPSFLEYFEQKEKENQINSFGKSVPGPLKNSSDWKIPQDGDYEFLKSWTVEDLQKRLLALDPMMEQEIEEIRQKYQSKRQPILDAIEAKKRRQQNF
# [17] = target: T4, Serine/threonine-protein kinase 4 (Homo sapiens); settings: at 1 µM
# [18] = target: T5, Serine/threonine-protein kinase 3 (Homo sapiens) (UniProt Q13188); settings: at 0.1 µM
# T5 sequence (whole entry): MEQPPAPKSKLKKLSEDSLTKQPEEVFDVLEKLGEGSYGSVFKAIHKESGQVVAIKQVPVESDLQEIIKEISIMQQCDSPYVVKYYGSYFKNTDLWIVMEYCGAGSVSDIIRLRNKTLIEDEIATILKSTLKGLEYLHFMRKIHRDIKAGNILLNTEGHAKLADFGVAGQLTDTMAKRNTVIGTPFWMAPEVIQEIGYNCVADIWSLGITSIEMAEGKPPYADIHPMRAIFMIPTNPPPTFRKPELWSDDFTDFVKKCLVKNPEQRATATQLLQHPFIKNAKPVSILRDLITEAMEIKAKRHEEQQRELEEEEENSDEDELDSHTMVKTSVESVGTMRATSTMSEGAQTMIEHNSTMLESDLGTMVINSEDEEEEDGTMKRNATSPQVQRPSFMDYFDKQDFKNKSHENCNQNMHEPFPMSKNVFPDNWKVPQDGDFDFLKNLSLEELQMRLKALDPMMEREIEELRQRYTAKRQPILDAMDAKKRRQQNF
# [19] = target: T5, Serine/threonine-protein kinase 3 (Homo sapiens); settings: at 1 µM
# [20] = target: Serine/threonine-protein kinase 26 (Homo sapiens) (UniProt Q9P289); settings: at 0.1 µM
# Chain of Serine/threonine-protein kinase 26 (Homo sapiens) (Q9P289 2-416 limits assumed): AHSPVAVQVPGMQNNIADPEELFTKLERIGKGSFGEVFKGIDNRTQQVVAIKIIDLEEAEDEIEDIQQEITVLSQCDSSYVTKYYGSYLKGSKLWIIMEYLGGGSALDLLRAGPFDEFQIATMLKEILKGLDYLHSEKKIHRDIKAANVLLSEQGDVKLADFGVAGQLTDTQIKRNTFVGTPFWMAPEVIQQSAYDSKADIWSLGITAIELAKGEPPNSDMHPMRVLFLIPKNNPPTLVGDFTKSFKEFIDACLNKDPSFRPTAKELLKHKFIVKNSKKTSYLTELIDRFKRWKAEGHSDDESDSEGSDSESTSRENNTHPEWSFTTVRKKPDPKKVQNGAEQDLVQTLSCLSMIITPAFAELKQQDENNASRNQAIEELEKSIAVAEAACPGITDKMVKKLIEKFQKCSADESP
# Chain of Dual specificity mitogen-activated protein kinase kinase 1 (Homo sapiens) (Q02750 whole entry): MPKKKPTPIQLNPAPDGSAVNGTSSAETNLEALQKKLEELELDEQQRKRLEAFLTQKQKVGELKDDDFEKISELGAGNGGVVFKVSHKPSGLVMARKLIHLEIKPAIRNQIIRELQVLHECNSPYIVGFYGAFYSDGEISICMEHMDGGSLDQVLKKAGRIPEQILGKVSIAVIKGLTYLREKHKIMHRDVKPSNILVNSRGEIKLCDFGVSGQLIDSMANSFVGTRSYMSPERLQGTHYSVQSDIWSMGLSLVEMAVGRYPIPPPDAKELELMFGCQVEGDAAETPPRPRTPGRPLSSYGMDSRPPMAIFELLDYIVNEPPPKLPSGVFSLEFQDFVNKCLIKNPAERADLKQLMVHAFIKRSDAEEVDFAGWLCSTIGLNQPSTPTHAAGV
# Chain of Aurora kinase B (Homo sapiens) (Q96GD4 whole entry): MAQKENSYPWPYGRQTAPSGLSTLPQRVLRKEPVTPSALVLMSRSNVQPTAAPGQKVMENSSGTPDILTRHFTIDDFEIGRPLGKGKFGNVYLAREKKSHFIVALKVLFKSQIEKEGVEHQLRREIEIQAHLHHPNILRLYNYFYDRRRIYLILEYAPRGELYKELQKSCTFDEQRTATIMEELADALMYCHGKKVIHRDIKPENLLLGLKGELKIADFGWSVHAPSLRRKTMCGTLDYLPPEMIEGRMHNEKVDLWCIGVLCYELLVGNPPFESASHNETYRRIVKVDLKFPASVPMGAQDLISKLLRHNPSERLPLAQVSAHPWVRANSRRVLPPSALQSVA
# Chain of Serine/threonine-protein kinase 10 (Homo sapiens) (O94804 whole entry, looked up): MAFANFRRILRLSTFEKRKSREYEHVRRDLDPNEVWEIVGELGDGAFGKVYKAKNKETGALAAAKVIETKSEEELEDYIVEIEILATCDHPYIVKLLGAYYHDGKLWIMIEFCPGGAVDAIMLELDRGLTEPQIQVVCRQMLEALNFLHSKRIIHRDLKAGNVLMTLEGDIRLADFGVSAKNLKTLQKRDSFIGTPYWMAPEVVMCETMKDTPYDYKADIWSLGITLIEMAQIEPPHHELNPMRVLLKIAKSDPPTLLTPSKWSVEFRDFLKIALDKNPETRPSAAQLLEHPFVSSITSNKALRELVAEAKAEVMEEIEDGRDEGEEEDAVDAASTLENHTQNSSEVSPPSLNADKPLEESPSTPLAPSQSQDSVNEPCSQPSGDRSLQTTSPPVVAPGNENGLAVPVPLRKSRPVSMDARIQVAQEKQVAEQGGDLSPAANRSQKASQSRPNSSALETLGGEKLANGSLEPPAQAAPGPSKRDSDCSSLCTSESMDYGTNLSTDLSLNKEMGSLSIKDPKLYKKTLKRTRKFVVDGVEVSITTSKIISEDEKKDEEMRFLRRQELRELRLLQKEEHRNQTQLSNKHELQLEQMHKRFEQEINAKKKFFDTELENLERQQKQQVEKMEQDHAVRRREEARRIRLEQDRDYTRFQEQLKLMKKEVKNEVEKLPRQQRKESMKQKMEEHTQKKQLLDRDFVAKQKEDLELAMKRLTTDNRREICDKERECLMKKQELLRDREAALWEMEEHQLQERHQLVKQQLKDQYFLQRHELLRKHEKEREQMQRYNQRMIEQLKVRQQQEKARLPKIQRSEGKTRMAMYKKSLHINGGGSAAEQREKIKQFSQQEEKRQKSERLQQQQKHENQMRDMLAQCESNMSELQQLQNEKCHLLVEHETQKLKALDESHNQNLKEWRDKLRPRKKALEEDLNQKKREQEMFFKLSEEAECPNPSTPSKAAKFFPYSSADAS
# Chain of Mitogen-activated protein kinase kinase kinase kinase 4 (Homo sapiens) (O95819 2-1239 limits assumed): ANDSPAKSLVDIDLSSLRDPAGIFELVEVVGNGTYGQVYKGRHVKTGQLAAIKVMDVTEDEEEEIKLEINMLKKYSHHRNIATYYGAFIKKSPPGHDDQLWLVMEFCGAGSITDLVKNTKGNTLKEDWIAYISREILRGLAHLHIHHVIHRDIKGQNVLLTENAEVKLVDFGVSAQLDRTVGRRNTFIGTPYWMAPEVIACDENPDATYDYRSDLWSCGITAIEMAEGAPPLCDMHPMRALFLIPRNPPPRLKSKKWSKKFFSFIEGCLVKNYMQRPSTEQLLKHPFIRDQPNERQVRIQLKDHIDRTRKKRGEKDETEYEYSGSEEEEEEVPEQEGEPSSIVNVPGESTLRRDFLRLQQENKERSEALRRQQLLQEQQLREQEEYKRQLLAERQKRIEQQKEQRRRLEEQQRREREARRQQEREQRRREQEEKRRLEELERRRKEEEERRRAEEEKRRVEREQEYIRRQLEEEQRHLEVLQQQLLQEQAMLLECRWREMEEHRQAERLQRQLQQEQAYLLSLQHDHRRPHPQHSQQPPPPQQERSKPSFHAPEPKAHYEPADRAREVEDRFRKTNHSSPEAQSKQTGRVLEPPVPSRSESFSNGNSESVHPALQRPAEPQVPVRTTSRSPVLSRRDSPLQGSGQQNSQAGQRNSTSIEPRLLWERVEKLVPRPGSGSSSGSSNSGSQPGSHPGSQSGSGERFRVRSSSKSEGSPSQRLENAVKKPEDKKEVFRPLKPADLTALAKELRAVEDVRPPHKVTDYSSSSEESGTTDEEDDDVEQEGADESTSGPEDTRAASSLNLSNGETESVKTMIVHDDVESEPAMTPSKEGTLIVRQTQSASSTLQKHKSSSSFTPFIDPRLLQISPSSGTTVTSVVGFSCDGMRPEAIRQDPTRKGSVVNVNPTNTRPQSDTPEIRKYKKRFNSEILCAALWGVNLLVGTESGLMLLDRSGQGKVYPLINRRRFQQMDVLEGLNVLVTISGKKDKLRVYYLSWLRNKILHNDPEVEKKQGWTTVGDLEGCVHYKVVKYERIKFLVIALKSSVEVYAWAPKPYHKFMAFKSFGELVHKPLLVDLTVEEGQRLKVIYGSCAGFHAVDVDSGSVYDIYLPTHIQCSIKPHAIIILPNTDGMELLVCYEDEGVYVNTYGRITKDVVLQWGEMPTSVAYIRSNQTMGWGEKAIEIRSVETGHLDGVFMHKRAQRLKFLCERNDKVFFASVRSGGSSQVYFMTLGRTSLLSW
# Chain of Misshapen-like kinase 1 (Homo sapiens) (Q8N4C8 whole entry, looked up): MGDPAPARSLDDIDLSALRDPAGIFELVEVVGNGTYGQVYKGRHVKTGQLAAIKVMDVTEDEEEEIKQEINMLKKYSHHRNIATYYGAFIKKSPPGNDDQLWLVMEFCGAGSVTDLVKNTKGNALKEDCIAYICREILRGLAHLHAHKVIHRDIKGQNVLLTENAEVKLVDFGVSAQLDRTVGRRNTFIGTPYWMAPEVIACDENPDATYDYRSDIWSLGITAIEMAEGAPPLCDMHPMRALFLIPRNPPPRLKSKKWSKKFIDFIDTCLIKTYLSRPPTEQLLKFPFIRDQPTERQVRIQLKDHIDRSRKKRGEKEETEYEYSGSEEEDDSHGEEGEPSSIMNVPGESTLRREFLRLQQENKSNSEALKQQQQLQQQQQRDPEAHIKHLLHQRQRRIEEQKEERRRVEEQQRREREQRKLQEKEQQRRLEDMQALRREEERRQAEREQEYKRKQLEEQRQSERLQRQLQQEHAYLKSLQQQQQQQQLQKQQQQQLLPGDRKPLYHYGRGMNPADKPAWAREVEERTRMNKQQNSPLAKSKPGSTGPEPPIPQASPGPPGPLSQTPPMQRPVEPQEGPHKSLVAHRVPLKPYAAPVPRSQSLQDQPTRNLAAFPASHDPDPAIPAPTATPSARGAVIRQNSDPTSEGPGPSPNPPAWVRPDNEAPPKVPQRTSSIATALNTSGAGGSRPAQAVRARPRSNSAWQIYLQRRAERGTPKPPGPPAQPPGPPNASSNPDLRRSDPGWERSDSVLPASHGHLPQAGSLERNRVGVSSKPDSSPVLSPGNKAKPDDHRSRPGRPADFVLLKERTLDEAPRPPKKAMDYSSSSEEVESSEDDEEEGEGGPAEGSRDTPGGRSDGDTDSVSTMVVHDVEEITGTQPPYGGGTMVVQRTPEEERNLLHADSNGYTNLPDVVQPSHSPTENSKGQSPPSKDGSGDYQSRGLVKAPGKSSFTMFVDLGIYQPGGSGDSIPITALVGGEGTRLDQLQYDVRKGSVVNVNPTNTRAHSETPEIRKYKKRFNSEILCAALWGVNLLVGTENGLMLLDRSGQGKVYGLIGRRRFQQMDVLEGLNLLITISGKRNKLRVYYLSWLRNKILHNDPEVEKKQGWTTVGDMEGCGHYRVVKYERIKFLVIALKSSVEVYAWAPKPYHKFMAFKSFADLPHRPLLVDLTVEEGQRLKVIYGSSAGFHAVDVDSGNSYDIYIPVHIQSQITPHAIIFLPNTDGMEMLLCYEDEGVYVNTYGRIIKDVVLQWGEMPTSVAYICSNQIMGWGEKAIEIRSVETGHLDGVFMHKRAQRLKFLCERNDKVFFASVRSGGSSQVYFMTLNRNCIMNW
SMILES,inhibition [1],inhibition [2],inhibition [3],inhibition [4],inhibition [5],inhibition [6],inhibition [7],inhibition [8],inhibition [9],inhibition [10],inhibition [11],inhibition [12],inhibition [13],inhibition [14],inhibition [15],inhibition [16],inhibition [17],inhibition [18],inhibition [19],inhibition [20]
Cc1cc(-c2ccco2)cc(C)c1/C=C/c1cncc(-c2nn[nH]n2)c1,20%,0%,3.63%,-0.32%,7.33%,2.24%,2.3%,1.39%,1.37%,1.07%,-0.27%,3.02%,3.14%,1.5%,0.04%,0.26%,0.16%,-0.6%,0.69%,1.06%
NS(=O)(=O)c1ccc(N/C=C2\C(=O)Nc3ccc4ncsc4c32)cc1,80.2%,19.6%,55.2%,22.5%,79.2%,5.85%,16.2%,12.8%,52.1%,55.1%,76.9%,8.75%,42.9%,45.2%,76.9%,70.2%,75.2%,65.1%,73.7%,42.6%
NC(=O)c1sc(-n2cnc3cc(C(F)(F)F)ccc32)cc1OCc1ccccc1Br,2.05%,-0.8%,2.44%,1.36%,4.02%,7.36%,34.7%,1.32%,5.29%,3.11%,12.4%,2.56%,1.52%,4.93%,11.4%,1.82%,2.83%,1.31%,2.28%,1.54%
CCn1c(-c2nonc2N)nc2c(C#CC(C)(C)O)ncc(OCC3CCNCC3)c21,3.09%,-0.07%,0.45%,-3.33%,,3.91%,13.6%,1.42%,1.95%,4.98%,17.6%,5.08%,4.1%,5.98%,13.3%,8.62%,16.3%,8.69%,14.7%,0.23%
COc1cc(C=NNc2ncnc3c2cnn3Cc2ccccc2)ccc1O,25.6%,2.52%,34.4%,1.25%,10.6%,-4.65%,5.71%,0.89%,4.63%,-1.52%,7.51%,-3.29%,-4.65%,-2.43%,5.48%,-3.73%,-2.3%,-4.05%,-0.82%,1.58%
Nc1nonc1-c1nc2cnccc2n1C1CCCCC1,5.79%,0.62%,7.52%,-0.66%,5.22%,0.39%,18.4%,3.87%,20.4%,6.25%,46.2%,0.13%,7.67%,2.02%,31.4%,0.54%,18.5%,-0.2%,13.8%,0.77%
CCn1c(-c2nonc2N)nc2c(C#CC(C)(C)O)ncc(OC[C@@H]3CCCN3)c21,1.08%,-1.36%,0.87%,1.23%,1.45%,-0.11%,5.64%,2.41%,3.31%,0.39%,2.54%,1.6%,0.19%,0.63%,0.93%,0.46%,2.14%,0.87%,2.41%,0.78%
COc1cccc(-n2ncc3c(N/N=C/c4ccncc4)ncnc32)c1,73.8%,7.94%,43.1%,7.33%,61.4%,5.83%,33.5%,2.12%,7.06%,20.1%,67.7%,7.89%,7.23%,16.2%,55.4%,9.07%,12.8%,5.41%,10.7%,0.95%
NS(=O)(=O)c1ccc(-c2ccc3c(NC(=O)C4CC4)n[nH]c3c2)cc1,15.3%,3.22%,0.63%,1.15%,14.4%,4.04%,5.59%,-0.26%,2.11%,3.77%,5.23%,1.7%,2%,3.12%,4.48%,3.07%,5.91%,4.35%,5.17%,0.02%
CCn1c(-c2nonc2N)nc2c(C#CC(C)(C)O)nc(O[C@@H](CN)c3ccccc3)cc21,5.65%,0.38%,6.56%,-0.63%,1.38%,1.16%,19.8%,4.66%,24.8%,2.87%,20.4%,-0.01%,6.28%,2.21%,11%,3.02%,15.9%,1.12%,,1.22%
Fc1ccc(-c2ncn(C3CCNCC3)c2-c2ccnc(Oc3ccccc3)n2)cc1,-2.89%,-0.82%,1.75%,-4.42%,-1.24%,6.38%,8.33%,1.61%,4.65%,1.76%,6.15%,1.34%,3.93%,2.7%,6.65%,0.94%,1.85%,1.01%,2.48%,-0.85%
CCn1c(-c2nonc2N)nc2c(C#CCN)ncc(OCCCN)c21,5.16%,4.99%,6.36%,3.54%,-8.09%,4.42%,11.3%,3.61%,4.55%,1.78%,6.77%,-2.28%,-2.9%,-0.45%,11.5%,2%,5.35%,2.31%,6.61%,1.82%
COc1cc2c(cc1Nc1nc(Nc3ccsc3C(N)=O)c3cc[nH]c3n1)N(C(=O)CN(C)C)CCC2,,0.75%,2.92%,1.46%,2.53%,11.4%,17.4%,1.63%,11.8%,9.31%,14.9%,-3.96%,-5.54%,13.3%,17%,1.72%,8.27%,,,1.14%
COc1cccc(COc2cc(-n3cnc4ccccc43)sc2C(N)=O)c1,2.21%,-1.57%,1.15%,1.58%,3.73%,4.63%,39.4%,1.4%,7.04%,1.37%,18.5%,0.36%,0.58%,3.1%,16.3%,-1.11%,2.62%,0.35%,1.4%,1.25%
